This is an account of results in PubChem BioAssay (EPA / NIEHS).

Common to all, as to conditions: mRNA level, 48 h; actives raise or lower the signal
Read-out in test [1]: Lipoprotein lipase (LPL), LPL (gene 4023)
The experiment in a line: LTEA_HepaRG_LPL: Life Technologies and Expression Analysis (LTEA) Assay for Lipoprotein lipase (LPL) using HepaRG (AID 2283515). The method, boiled down:
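Read-out is LPL transcript level by qRT-PCR, normalized to three housekeeping genes and fitted bidirectionally against the DMSO control. Human HepaRG cells received chemicals for 48 h at up to 100 uM.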

Read-out in test [2]: MicroRNA 122 (MIR122), gene 406906
The test is described as follows: LTEA_HepaRG_MIR122: Life Technologies and Expression Analysis (LTEA) Assay for MicroRNA 122 (MIR122) using HepaRG (AID 2283516). Further: the transcript read is the microRNA miR-122. The method, boiled down:
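HepaRG, 48 h exposure, 8-pt half-log from 100 uM, 0.5% DMSO; TaqMan qRT-PCR; bidirectional fit vs DMSO.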

Read-out in test [3]: Nuclear factor NF-kappa-B p105 subunit (Homo sapiens) (UniProt P19838)
The experiment in a line: LTEA_HepaRG_NFKB1: Life Technologies and Expression Analysis (LTEA) Assay for Nuclear Factor Kappa B Subunit 1 (NFKB1) using HepaRG (AID 2283521).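 On outcome: TaqMan qRT-PCR transcript normalised to ACTB GAPDH and POLR2A housekeeping genes.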 The method, boiled down: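 Differentiated human HepaRG cells were exposed for 48 h in serum-free induction medium to eight concentrations (top 100 uM, half-log steps, 0.5% DMSO), in duplicate. NFKB1 mRNA was measured by TaqMan qRT-PCR, normalized to ACTB/GAPDH/POLR2A, and fitted bidirectionally against DMSO.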

Read-out in test [4]: Protein phosphatase 2A (PPP2R4), PTPA (gene 5524)
The experiment in a line: LTEA_HepaRG_PPP2R4: Life Technologies and Expression Analysis (LTEA) Assay for Protein phosphatase 2A (PPP2R4) using HepaRG (AID 2283522). The method, boiled down:
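Gene-expression endpoint in HepaRG hepatic cells: 48 h treatment across eight half-log concentrations up to 100 uM in 0.5% DMSO. PPP2R4 mRNA by qRT-PCR, normalized to three endogenous control genes.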

Read-out in test [5]: solute carrier (SLC22A1), SLC22A1 (gene 6580)
The test is described as follows: LTEA_HepaRG_SLC22A1: Life Technologies and Expression Analysis (LTEA) Assay for solute carrier (SLC22A1) using HepaRG (AID 2283524). The method, boiled down: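 HepaRG (human liver line), 48 h dosing in serum-free induction medium; 8 conc., half-log down from 100 uM, 0.5% DMSO vehicle, duplicates. Endpoint: SLC22A1 mRNA, qRT-PCR, housekeeping-normalized; gain/loss fit vs DMSO.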

Read-out in test [6]: NAD(P)H dehydrogenase [quinone] 1 (NQO1), NQO1 (gene 1728)
The experiment in a line: LTEA_HepaRG_NQO1: Life Technologies and Expression Analysis (LTEA) Assay for NAD(P)H dehydrogenase [quinone] 1 (NQO1) using HepaRG (AID 2283526). The essentials: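 Human HepaRG hepatic cells received chemicals for 48 h in serum-free induction medium with 0.5% DMSO, up to 100 uM. Expression was assessed by TaqMan qRT-PCR against housekeeping controls and fitted bidirectionally against DMSO.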

Read-out in test [7]: Nuclear factor erythroid 2-related factor 2 (Homo sapiens) (UniProt Q16236)
The experiment in a line: LTEA_HepaRG_NFE2L2: Life Technologies and Expression Analysis (LTEA) Assay for Nuclear factor erythroid 2-related factor 2 (NFE2L2) Transcription Factor using HepaRG (AID 2283527).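 On outcome: TaqMan qRT-PCR transcript level normalised to ACTB GAPDH and POLR2A housekeeping genes.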 The method, boiled down:
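Transcript level of NFE2L2 is the read-out, measured by microfluidic TaqMan qRT-PCR and normalized to three housekeeping genes. Human HepaRG cultures received test chemical for 48 h at up to 100 uM in half-log steps. Gain or loss of signal is fitted relative to 0.5% DMSO.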

Read-out in test [8]: succinate dehydrogenase complex iron sulfur subunit B (SDHB), SDHB (gene 6390)
The experiment in a line: LTEA_HepaRG_SDHB: Life Technologies and Expression Analysis (LTEA) Assay for succinate dehydrogenase complex iron sulfur subunit B (SDHB) using HepaRG (AID 2283528). The method, boiled down:
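HepaRG, 48 h exposure, 8-pt half-log series from 100 uM in 0.5% DMSO, duplicates. Readout: SDHB mRNA by Fluidigm qRT-PCR vs housekeeping genes; bidirectional fit relative to DMSO.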

Read-out in test [9]: solute carrier (SLCO1B1), SLCO1B1 (gene 10599)
The experiment in a line: LTEA_HepaRG_SLCO1B1: Life Technologies and Expression Analysis (LTEA) Assay for solute carrier (SLCO1B1) using HepaRG (AID 2283530). The method, boiled down:
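Differentiated human HepaRG cells, plated 48 h, switched to serum-free induction medium and exposed in duplicate for 48 h to 8 half-log concentrations (top 100 uM) in 0.5% DMSO. SLCO1B1 mRNA by TaqMan qRT-PCR, normalized to ACTB/GAPDH/POLR2A.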

Read-out in test [10]: sulfotransferase 2A1 (SULT2A1), SULT2A1 (gene 6822)
The experiment in a line: LTEA_HepaRG_SULT2A1: Life Technologies and Expression Analysis (LTEA) Assay for sulfotransferase 2A1 (SULT2A1) using HepaRG (AID 2283531). The essentials:
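Differentiated human HepaRG cells in serum-free induction medium were exposed for 48 h to eight half-log concentrations (top 100 uM, 0.5% DMSO). SULT2A1 mRNA was measured by qRT-PCR, normalized to ACTB, GAPDH and POLR2A, and fitted bidirectionally against DMSO.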

Read-out in test [11]: Transforming Growth Factor (TGFB1), TGFB1 (gene 7040)
The experiment in a line: LTEA_HepaRG_TGFB1: Life Technologies and Expression Analysis (LTEA) Assay for Transforming Growth Factor (TGFB1) Transporter using HepaRG (AID 2283533). The essentials: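 Differentiated human HepaRG cells in serum-free induction medium were exposed in duplicate for 48 h to eight concentrations (top 100 uM, half-log steps, 0.5% DMSO). TGFB1 mRNA was quantified by qRT-PCR, normalized to ACTB, GAPDH, POLR2A, and fitted bidirectionally against DMSO.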

Read-out in a further test: TIMP1, TIMP1 (gene 7076)
The experiment in a line: LTEA_HepaRG_TIMP1: Life Technologies and Expression Analysis (LTEA) Assay for TIMP1 using HepaRG (AID 2283534).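 On outcome: TaqMan qRT-PCR signal normalized to ACTB GAPDH and POLR2A housekeeping genes.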 The method, boiled down: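 Differentiated human HepaRG cells in serum-free induction medium were exposed 48 h to chemicals (8 half-log concentrations, top 100 uM, 0.5% DMSO). TIMP1 mRNA was quantified by TaqMan qRT-PCR, normalized to ACTB/GAPDH/POLR2A; bidirectional fit versus DMSO.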

Read-out in another test: MYC, MYC (gene 4609)
The experiment in a line: LTEA_HepaRG_MYC: Life Technologies and Expression Analysis (LTEA) Assay for MYC using HepaRG (AID 2283518). The essentials: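 Differentiated human HepaRG cells, plated 48 h then switched to serum-free induction medium, were exposed in duplicate for 48 h to 8-point half-log series up to 100 uM in 0.5% DMSO. MYC mRNA measured by qRT-PCR, normalized to ACTB/GAPDH/POLR2A.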

Read-out in test [12]: Paternally Expressed 10 (PEG10), PEG10 (gene 23089)
The experiment in a line: LTEA_HepaRG_PEG10: Life Technologies and Expression Analysis (LTEA) Assay for Paternally Expressed 10 (PEG10) using HepaRG (AID 2283520).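 On AC50: PEG10 transcript by qRT-PCR normalised to ACTB GAPDH and POLR2A.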 The method, boiled down:
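Chemicals tested on HepaRG cells for 48 h, highest concentration 100 uM. PEG10 expression assessed by qRT-PCR relative to DMSO control.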

Read-out in test [13]: Signal transducer and activator of transcription 3 (Homo sapiens) (UniProt P40763)
The experiment in a line: LTEA_HepaRG_STAT3: Life Technologies and Expression Analysis (LTEA) Assay for Signal transducer and activator of transcription (STAT3) using HepaRG (AID 2283529). The method, boiled down: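 Read-out is STAT3 mRNA level by qRT-PCR, normalized to three housekeeping genes, in human HepaRG liver cells treated for 48 h. Concentrations ran from 100 uM downward in half-log steps; curves were fitted for gain or loss relative to 0.5% DMSO.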

Read-out in test [14]: Transforming Growth Factor (TGFA), TGFA (gene 7039)
The test is described as follows: LTEA_HepaRG_TGFA: Life Technologies and Expression Analysis (LTEA) Assay for Transforming Growth Factor (TGFA) using HepaRG (AID 2283532). The essentials:
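HepaRG (human liver line), 48 h exposure, 8 conc. half-log down from 100 uM, 0.5% DMSO vehicle, duplicates; serum-free induction medium. TGFA mRNA by TaqMan qRT-PCR, ACTB/GAPDH/POLR2A normalization; gain/loss fit vs DMSO.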

Read-out in test [15]: Phosphatase and tensin (PTEN), PTEN (gene 5728)
The test is described as follows: LTEA_HepaRG_PTEN: Life Technologies and Expression Analysis (LTEA) Assay for Phosphatase and tensin (PTEN) using HepaRG (AID 2283523). The essentials:
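Read-out is PTEN transcript level by multiplexed TaqMan qRT-PCR after 48 h chemical treatment of human HepaRG cultures in serum-free induction medium. Concentrations spanned 100 uM downward in half-log steps, 0.5% DMSO throughout; activity fitted in both directions against vehicle.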

Read-out in test [16]: Pyruvate Dehydrogenase Kinase 4 (PDK4), PDK4 (gene 5166)
The experiment in a line: LTEA_HepaRG_PDK4: Life Technologies and Expression Analysis (LTEA) Assay for Pyruvate Dehydrogenase Kinase 4 (PDK4) using HepaRG (AID 2283525). The essentials:
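In this multiplexed human HepaRG expression assay, cells are treated 48 h with test chemicals across an eight-point range starting at 100 uM. PDK4 mRNA changes, normalized to ACTB/GAPDH/POLR2A, are fitted in both directions relative to vehicle.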

Active and inactive are the calls of the source. How the source made its calls: active means hit-call score of the fitted dose curve at least 0.9, where 1 is the maximum; inactive means score below 0.9.

Sequence of Nuclear factor erythroid 2-related factor 2 (Homo sapiens) (Q16236 whole entry, looked up): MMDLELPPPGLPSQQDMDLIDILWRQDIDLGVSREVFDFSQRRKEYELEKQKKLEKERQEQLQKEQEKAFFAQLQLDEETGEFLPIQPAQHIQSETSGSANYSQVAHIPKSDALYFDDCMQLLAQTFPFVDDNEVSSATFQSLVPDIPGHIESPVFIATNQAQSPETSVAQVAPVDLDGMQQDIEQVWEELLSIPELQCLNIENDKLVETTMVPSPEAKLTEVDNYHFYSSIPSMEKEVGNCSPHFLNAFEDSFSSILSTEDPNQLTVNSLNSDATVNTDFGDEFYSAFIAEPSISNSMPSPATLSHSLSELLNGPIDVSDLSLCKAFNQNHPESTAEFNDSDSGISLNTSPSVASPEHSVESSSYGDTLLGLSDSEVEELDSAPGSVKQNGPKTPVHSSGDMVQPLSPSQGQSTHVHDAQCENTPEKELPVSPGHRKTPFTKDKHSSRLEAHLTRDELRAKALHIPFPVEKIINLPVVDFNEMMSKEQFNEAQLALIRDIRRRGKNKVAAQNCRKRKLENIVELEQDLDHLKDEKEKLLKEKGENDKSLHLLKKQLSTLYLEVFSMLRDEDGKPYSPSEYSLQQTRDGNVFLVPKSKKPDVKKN
Sequence of Signal transducer and activator of transcription 3 (Homo sapiens) (P40763 whole entry, looked up): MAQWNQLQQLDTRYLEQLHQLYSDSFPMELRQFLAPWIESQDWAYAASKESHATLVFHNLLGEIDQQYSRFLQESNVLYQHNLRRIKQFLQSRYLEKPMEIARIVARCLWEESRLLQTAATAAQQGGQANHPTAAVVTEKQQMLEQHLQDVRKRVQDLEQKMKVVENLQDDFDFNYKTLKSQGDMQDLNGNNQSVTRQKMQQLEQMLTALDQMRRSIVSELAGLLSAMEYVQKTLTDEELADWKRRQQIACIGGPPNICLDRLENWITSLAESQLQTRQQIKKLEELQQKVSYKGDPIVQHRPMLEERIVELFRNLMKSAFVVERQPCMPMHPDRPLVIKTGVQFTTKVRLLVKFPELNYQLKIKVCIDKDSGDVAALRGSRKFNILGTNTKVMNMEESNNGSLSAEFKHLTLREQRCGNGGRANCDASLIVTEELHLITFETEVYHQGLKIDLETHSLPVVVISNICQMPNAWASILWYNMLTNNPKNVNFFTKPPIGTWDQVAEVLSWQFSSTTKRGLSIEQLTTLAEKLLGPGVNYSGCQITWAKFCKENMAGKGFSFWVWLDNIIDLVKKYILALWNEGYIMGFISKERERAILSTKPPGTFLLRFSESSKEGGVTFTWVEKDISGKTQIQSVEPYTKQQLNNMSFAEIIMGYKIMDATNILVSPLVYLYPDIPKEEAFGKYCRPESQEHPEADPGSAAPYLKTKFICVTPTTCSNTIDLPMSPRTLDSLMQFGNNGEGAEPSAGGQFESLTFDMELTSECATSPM
Sequence of Nuclear factor NF-kappa-B p105 subunit (Homo sapiens) (P19838 whole entry, looked up): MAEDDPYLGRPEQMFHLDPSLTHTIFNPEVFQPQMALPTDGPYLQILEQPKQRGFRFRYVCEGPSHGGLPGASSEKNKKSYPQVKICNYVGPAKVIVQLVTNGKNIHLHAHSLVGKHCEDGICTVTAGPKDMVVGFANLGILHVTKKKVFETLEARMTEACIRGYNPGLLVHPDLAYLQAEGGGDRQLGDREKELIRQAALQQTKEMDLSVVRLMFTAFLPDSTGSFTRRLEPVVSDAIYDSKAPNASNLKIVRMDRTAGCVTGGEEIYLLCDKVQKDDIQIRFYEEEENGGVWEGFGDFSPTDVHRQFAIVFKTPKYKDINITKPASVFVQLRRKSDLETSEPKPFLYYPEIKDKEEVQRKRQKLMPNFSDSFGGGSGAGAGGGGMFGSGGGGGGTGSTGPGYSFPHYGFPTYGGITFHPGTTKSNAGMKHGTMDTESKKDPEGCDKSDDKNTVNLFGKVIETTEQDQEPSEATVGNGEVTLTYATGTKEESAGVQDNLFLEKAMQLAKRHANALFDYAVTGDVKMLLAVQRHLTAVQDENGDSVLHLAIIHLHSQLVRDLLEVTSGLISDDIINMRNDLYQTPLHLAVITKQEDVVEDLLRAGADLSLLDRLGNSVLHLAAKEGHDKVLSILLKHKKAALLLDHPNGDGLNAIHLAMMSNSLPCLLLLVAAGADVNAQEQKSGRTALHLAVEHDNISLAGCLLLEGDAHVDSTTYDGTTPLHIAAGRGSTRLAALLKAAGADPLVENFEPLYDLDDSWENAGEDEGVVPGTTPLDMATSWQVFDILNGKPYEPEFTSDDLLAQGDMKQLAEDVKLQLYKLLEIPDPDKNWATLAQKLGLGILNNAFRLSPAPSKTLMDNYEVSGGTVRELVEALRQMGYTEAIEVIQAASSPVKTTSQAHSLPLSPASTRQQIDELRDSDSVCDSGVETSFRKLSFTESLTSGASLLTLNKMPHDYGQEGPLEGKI

The AC50 is the concentration giving half of the maximal activity seen. Consider `NC(=O)c1nc(-c2cccc(-c3cc(F)ccc3OCC(F)(F)C(F)(F)F)c2)n[nH]1`, for which the compound was called inactive in [1], in test [2], in test [4], in [7], in test [8] and in [9]. The outcome in [10] and in test [11] was inactive. Besides, the AC50 in [3] is 82.8 µM (active); in test [5], 15.8 µM (active); in test [6], 78.2 µM (active); in the test with TIMP1, TIMP1 (gene 7076), 83.2 µM (active).

For `CN(C)c1ccc(C(=C2C=CC(=[N+](C)C)C=C2)c2ccc(N(C)C)cc2)cc1`, the AC50 was 36 µM (active) in [1]; 6.78 µM (active) in [2]; 12 µM (active) with MYC, MYC (gene 4609); 6.63 µM (active) in [12]; 12.9 µM (active) in test [4]; 3.62 µM (active) in test [5]. For the same compound, the AC50 is 5 µM (active) in test [6]; 12.7 µM (active) in test [7]; 11.1 µM (active) in test [8]; 39.3 µM (active) in test [13]; 4.64 µM (active) in test [9]; 3.54 µM (active) in [10]. For the same compound, the AC50 was 68.7 µM (active) in [11] and 74.2 µM (active) in the test with TIMP1, TIMP1 (gene 7076). Besides, in test [14], the call was inactive.

As for `O=CCCCC=O`, the outcome in [1] was “inactive”; in test [2], “inactive”; with MYC, MYC (gene 4609) it was “inactive”; in [12] it was “inactive”; in test [4], “inactive”; in test [15], “inactive”. The result in [5], in test [6], in test [7], in test [8], in test [9] and in [10] was inactive. The outcome in [11] was “inactive”; in the test with TIMP1, TIMP1 (gene 7076) it was “inactive”.

Regarding `O=C(O)c1ccccc1C(=O)OCc1ccccc1`, the outcome was “inactive” in test [1]; “inactive” in [2]; “inactive” with MYC, MYC (gene 4609); “inactive” in test [12]; “inactive” in [4]; “inactive” in test [5]. The compound was classed as inactive in test [6], in test [7], in [8], in test [13], in test [9] and in test [10]. Also, the outcome was “inactive” in test [14]; “inactive” in [11]; “inactive” with TIMP1, TIMP1 (gene 7076). Also, the AC50 in test [16] is 28.6 µM (active).

For `O=C1CCC(C2CCCCC2)CC1`, the call in [1], in test [2], in test [12], in [3], in test [4] and in test [5] was inactive. Further, the call in [16], in test [6], in [7], in [13], in test [9] and in test [11] was inactive. Moreover, the compound was called inactive with TIMP1, TIMP1 (gene 7076).
